Laboratory results as given in PubChem BioAssay.
Activity calls are given as the source filed them.

Key:
[1] = tested on: PRMT1 (protein arginine N-methyltransferase 1); experiment: small molecules binding arginine methyltransferase PRMT1 – biochemical, small-molecule microarray, 635 nm fluorescence, primary screen (AID 1088); conditions: higher = more signal;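 further: binding of Prmt1 protein to compounds spotted on small-molecule microarray slides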
[2] = growth effects on S. cerevisiae YJM789 – YJM789 clinical isolate, OD600, 24 h, basal, primary screen (AID 1089); conditions: higher = more signal, called active from +8 up or from −8 down;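 further: growth of clinical yeast isolate S. cerevisiae YJM 789 seeded 1000 cells per well; test concentration not given here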
[3] = S. pombe growth modifiers, basal conditions – strain 972, OD600, 24 h, no modulator, primary screen (AID 1090);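 further: basal condition with compound alone and no growth modifier present; test concentration not given here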; conditions: S. pombe 972 growth, higher = more signal, called active from +8 up or from −8 down
[4] = budding yeast growth modifiers under rapamycin – strain BY4716, OD600, 96 h, primary screen (AID 1091); further: test concentration not given here; conditions: S. cerevisiae BY4716 + rapamycin, higher = more signal, called active from +8 up or from −8 down
[5] = molecular target: Torsin-1A-interacting protein 2 (Homo sapiens) (UniProt Q8NFQ8); experiment: small molecules binding lysate-expressed LULL1 – cell lysate, human LULL1 lysate, 635/667 nm fluorescence, primary screen (AID 1092); conditions: small-molecule microarray, hLULL1 lysate binding, 635 nm fluorescence; higher = more signal;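 further: probe is lysate of COS7 cells overexpressing human LULL1; score merges per-feature 667 nm fluorescence with signal-to-noise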
Torsin-1A-interacting protein 2 (Homo sapiens), sequence (Q8NFQ8 whole entry, looked up): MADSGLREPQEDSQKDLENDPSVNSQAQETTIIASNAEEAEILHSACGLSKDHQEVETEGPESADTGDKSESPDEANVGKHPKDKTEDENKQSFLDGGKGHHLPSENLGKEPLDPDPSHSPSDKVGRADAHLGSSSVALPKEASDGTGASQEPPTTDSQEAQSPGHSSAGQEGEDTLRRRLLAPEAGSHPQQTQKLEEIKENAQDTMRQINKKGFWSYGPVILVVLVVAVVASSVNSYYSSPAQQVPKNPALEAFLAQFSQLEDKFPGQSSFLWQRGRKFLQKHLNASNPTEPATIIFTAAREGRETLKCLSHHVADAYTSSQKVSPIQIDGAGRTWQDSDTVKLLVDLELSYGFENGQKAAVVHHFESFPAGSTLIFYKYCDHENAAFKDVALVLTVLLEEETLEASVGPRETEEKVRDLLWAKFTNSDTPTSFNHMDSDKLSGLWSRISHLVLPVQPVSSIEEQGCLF

[6] = optical density change of DRC41 E. coli – strain DRC41, OD650, 24 h, E. coli filamentation project, primary screen (AID 1093);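 further: MC1000 strain lacking acrAB efflux and sulA so SOS filamentation is blocked; test concentration not given here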; conditions: E. coli DRC41 growth, higher = more signal, called active from +8 up or from −8 down
[7] = probe aLefty2 binding to arrayed compounds – biochemical, biotinylated probe, 635/667 nm fluorescence, primary screen (AID 1094); conditions: small-molecule microarray, higher = more signal;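 further: score merges spot fluorescence near 667 nm with spot signal-to-noise ratio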
[8] = tested on: Noggin (protein binding on small-molecule microarray); experiment: small molecules binding Noggin protein – biochemical, 635/667 nm fluorescence, primary screen (AID 1095); conditions: 635 nm fluorescence, higher = more signal;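 further: score merges 667 nm feature fluorescence with signal to noise over triplicate slides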
[9] = molecular target: Neurogenic locus notch homolog protein 3 (Homo sapiens) (UniProt Q9UM47); experiment: small molecules binding NOTCH3 protein – biochemical, 635/667 nm fluorescence, primary screen (AID 1096); conditions: small-molecule microarray, 635 nm fluorescence, higher = more signal
Neurogenic locus notch homolog protein 3 (Homo sapiens), sequence (Q9UM47 whole entry, looked up): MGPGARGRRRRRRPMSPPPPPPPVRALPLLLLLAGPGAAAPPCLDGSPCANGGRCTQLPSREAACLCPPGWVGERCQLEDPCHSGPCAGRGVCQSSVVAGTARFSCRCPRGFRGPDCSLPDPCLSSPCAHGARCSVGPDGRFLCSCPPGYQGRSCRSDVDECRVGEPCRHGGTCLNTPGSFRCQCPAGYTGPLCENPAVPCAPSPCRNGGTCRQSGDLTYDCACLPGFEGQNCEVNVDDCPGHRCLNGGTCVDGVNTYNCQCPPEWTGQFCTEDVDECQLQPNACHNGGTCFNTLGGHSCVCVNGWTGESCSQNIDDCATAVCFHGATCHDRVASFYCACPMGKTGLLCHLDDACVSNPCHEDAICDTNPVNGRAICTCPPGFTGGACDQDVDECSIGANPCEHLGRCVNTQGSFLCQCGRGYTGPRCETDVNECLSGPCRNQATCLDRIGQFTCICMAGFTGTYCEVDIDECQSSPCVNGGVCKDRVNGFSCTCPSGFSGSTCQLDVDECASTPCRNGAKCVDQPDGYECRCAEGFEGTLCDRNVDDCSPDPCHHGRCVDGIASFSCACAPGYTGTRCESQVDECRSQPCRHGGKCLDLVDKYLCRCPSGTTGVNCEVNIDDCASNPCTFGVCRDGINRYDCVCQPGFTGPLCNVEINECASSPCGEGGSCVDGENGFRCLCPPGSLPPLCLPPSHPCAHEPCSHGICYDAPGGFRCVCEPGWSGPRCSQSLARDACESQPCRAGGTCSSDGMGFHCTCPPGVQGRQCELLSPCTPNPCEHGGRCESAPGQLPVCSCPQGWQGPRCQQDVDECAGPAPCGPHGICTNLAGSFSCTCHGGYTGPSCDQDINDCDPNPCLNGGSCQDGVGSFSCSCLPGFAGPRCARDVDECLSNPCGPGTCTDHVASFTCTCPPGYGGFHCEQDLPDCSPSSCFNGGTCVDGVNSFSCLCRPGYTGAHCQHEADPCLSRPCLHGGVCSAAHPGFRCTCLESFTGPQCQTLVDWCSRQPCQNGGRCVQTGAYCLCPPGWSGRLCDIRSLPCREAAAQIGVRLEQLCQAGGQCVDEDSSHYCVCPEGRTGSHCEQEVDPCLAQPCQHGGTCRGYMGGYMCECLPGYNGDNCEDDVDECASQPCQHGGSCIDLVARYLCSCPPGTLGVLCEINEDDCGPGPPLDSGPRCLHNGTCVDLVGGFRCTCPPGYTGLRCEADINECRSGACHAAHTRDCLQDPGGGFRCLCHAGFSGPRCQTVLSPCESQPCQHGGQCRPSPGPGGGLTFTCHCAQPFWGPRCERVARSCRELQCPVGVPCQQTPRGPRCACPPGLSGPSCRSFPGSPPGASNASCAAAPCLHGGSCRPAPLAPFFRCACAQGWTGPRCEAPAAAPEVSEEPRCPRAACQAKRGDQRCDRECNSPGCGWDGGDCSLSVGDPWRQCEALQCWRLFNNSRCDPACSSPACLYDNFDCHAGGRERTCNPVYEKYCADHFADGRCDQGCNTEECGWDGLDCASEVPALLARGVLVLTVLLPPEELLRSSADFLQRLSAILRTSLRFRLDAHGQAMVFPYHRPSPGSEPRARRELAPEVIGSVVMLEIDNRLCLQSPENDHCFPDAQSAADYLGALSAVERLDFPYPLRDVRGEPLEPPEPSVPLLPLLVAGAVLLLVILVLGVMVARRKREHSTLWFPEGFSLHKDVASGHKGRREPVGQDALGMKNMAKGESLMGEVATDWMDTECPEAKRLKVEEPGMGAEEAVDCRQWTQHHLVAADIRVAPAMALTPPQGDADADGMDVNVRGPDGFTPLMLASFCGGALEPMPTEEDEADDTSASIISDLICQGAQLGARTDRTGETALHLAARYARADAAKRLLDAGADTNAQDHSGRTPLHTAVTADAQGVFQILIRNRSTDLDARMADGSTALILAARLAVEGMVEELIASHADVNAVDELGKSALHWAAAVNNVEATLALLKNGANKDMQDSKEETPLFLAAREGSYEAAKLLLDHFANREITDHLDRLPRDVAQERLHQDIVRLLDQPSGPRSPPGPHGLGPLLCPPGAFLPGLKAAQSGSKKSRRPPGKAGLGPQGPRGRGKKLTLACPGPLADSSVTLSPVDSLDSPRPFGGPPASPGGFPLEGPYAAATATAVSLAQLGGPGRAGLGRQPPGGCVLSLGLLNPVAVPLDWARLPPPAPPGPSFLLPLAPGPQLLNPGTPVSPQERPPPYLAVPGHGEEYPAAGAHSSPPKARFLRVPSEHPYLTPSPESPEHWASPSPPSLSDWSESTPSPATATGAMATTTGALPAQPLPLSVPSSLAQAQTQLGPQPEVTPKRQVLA

[10] = probe aEGFR binding to arrayed compounds – biochemical, biotinylated probe, 635/667 nm fluorescence, primary screen (AID 1097); conditions: small-molecule microarray, higher = more signal;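 further: probe is a biotinylated anti-EGFR antibody binding compounds printed on slides; score combines fluorescence near 667 nm and signal to noise of each spot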

SMILES | composite z-score [1] | z-score [2] | z-score [3] | z-score [4] | composite z-score [5] | z-score [6] | composite z-score [7] | composite z-score [8] | composite z-score [9] | composite z-score [10]
Cc1ccc(S[C@]2(C(=O)O)CC(=O)N(C(C)C)[C@@H]2c2ccc(CO)cc2I)cc1 | 1.55 | -2.31 (inactive) | -2.85 (inactive) | 1.55 (inactive) | 2.21 | 3.25 (inactive) | 0.122 | -0.0137 | 0.271 | 0.0255
O=C1c2ccccc2[C@](Cc2ccccc2I)(C(=O)NCC(F)(F)F)[C@H](c2ccc(CO)cc2)N1Cc1ccccc1Cl | 1.53 | -0.893 (inactive) | -1.09 (inactive) | -1.29 (inactive) | 3 | -0.267 (inactive) | -0.0283 | 0.496 | 0.958 | -0.0409
CN1C=C(C(=O)OCCS(C)(=O)=O)C(C(=O)OCCS(C)(=O)=O)=CC(c2ccc(CO)cc2)=CC1C1CC1 (stereo not given) | 0.522 | 0.243 (inactive) | -1.34 (inactive) | 0.678 (inactive) | 1.33 | 0.108 (inactive) | -0.22 | 0.425 | 0.415 | -0.103
COC(=O)[C@@]1(Cc2ccc(OC)cc2)[C@H]2c3cc(C(=O)N(C)C)n(Cc4ccc(S(C)(=O)=O)cc4)c3C[C@H]2CN1C(=O)c1ccccc1 | -0.142 | -3.22 (inactive) | -0.462 (inactive) | -0.154 (inactive) | 3.4 | 0.0416 (inactive) | -0.264 | 0.715 | 1.11 | 0.0174
O=C(c1ccccc1)N1Cc2ccccc2C[C@@]2(COC(c3ccc(OCCCO)cc3)=N2)C1=O | 1.55 | -1.1 (inactive) | -11.1 (active) | 3.57 (inactive) | 3.39 | 0.0571 (inactive) | 0.0478 | 0.779 | 1.04 | -0.0439
C=CCNC(=O)[C@@H]1[C@H]2C(=O)O[C@H](c3ccccc3)[C@H](c3ccccc3)N2[C@H](c2ccc(O)cc2)[C@@]12C(=O)Nc1ccc(C#CCNC(N)=O)cc12 | 0.575 | -0.358 (inactive) | 0.112 (inactive) | 1.69 (inactive) | 2.13 | -1.11 (inactive) | -0.117 | 0.385 | 0.0332 | -0.172
CC(CO)N1C(=O)[C@@H]2C3C(=O)OCCC/C=C\[C@H]3OC23C=CCN(C(C)(C)C)C(=O)[C@@H]13 (stereo not given in full) | 0.0207 | -0.226 (inactive) | -0.911 (inactive) | -0.706 (inactive) | 0.478 | -0.0054 (inactive) | -0.216 | 0.0872 | 0.201 | -0.0905
COc1ccc(-c2cc3c(c(-c4ccc(Oc5ccccc5)cc4)n2)[Si](C(C)C)(C(C)C)OC3)cn1 | 0.483 | 1.32 (inactive) | 0.955 (inactive) | 1.88 (inactive) | -0.166 | -0.984 (inactive) | -0.119 | 0.503 | 0.342 | -0.26
[N-]=[N+]=Nc1ccccc1[C@H]1OC(c2ccc(OCCCO)cc2)=N[C@@]1(CCS(=O)(=O)c1ccccc1)C(N)=O | 1.01 | -0.268 (inactive) | -2.33 (inactive) | 0.372 (inactive) | 2.56 | 1.36 (inactive) | 0.24 | -0.194 | 0.42 | 0.401
CN1C(=O)C2C=CC(C(O)C3CC=CCC3)N(N(c3ccccc3)c3ccccc3)C2C1=O (stereo not given) | -1.73 | 0.607 (inactive) | 1.7 (inactive) | 1.01 (inactive) | -0.0863 | -0.843 (inactive) | 0.639 | -0.264 | 0.0898 | -0.0823
[N-]=[N+]=Nc1ccccc1[C@@H]1OC(c2ccc(OCCCO)cc2)=N[C@]1(Cc1ccccc1)C(=O)N1CCOCC1 | 1.56 | 0.785 (inactive) | -1.26 (inactive) | 1.85 (inactive) | 3.22 | 0.301 (inactive) | 0.225 | 0.328 | 1.1 | 0.276
CC(C)=CCN[C@H](CO)c1ccccc1 | -0.198 | -0.613 (inactive) | -4.99 (inactive) | -1.32 (inactive) | 0.138 | -0.291 (inactive) | -0.236 | 0.346 | -0.0083 | -0.203
O=C1OCCC/C=C\[C@H]2OC34C=CCN(Cc5ccccc5)C(=O)[C@H]3N(CCCO)C(=O)[C@@H]4C12 (stereo not given in full) | -0.523 | 0.769 (inactive) | -0.0304 (inactive) | 0.972 (inactive) | 1.83 | 0.872 (inactive) | -0.126 | -1.75 | -0.386 | -0.246
C=CCC(OC(C)=O)[C@@H]1[C@@H](N(Cc2ccc(-c3ccccc3)cc2)C(=O)c2cccc3ccccc23)c2cc(OCCCO)ccc2N1C(=O)c1ccc(-c2ccccc2)cc1 (stereo not given in full) | 0.245 | 0.21 (inactive) | -0.234 (inactive) | -0.438 (inactive) | 0.796 | 1.17 (inactive) | 0.0159 | 0.0623 | -0.0827 | 0.0009
COc1cc2c(cc1O)C(c1cccs1)N(C)CC2 (stereo not given) | -0.414 | 0.213 (inactive) | 1.07 (inactive) | -2.13 (inactive) | -0.849 | 0.841 (inactive) | -0.0943 | -0.428 | -0.0102 | -0.151
CN1C(=O)C2C=CC(C(O)c3ccco3)N(Nc3ccccc3)C2C1=O (stereo not given) | 0.941 | 0.312 (inactive) | 0.899 (inactive) | 1.74 (inactive) | 2.52 | -1.37 (inactive) | 0.0569 | 0.139 | 0.275 | -0.0976
O=C1N[C@@H](Cc2ccccc2)C(=O)N2[C@@H]1C[C@@H](C(=O)O)[C@H]2c1cccc(OCCO)c1 | 1.56 | 0.809 (inactive) | -0.66 (inactive) | -0.276 (inactive) | 1.06 | 1.18 (inactive) | -0.0206 | 1.43 | 0.611 | -0.071
CCCC=C(CCC)[C@@H](NC(=O)c1cccs1)c1ccc(C(F)(F)F)cc1 | 1.03 | -0.522 (inactive) | -2.1 (inactive) | -0.851 (inactive) | 0.109 | -0.649 (inactive) | 0.291 | 0.989 | 1.09 | 0.315
COC(=O)[C@@]1(Cc2ccc(OC)cc2)[C@H]2c3cc(C(=O)N4CCCC4)n(Cc4ccc(C)c(F)c4F)c3C[C@H]2CN1C(=O)c1ccccc1 | 0.998 | 0.57 (inactive) | 1.48 (inactive) | 1.57 (inactive) | 3.52 | 0.107 (inactive) | 0.505 | 0.214 | 1.04 | 0.178
CC(C)C(O)C1C=CC2C(=O)N(c3ccccc3)C(=O)C2N1Nc1ccc([N+](=O)[O-])cc1 (stereo not given) | 0.118 | 0.307 (inactive) | 0.815 (inactive) | 0.834 (inactive) | 2.89 | 0.171 (inactive) | 0.0827 | -0.0213 | 0.614 | 0.117
NC(=O)NCC#Cc1ccc2c(c1)[C@]1(C(=O)N2)[C@H](C(=O)Nc2nc3ccccc3s2)[C@H]2C(=O)O[C@H](c3ccccc3)[C@H](c3ccccc3)N2[C@@H]1c1ccccc1OCCO | 1.54 | 1.17 (inactive) | 1.33 (inactive) | 3.48 (inactive) | 3.85 | 1.5 (inactive) | -0.351 | 1.61 | 1.06 | 0.506
C=CCN1C(=O)[C@]2(O[C@H](CCn3cc([C@H](O)c4ccccc4)nn3)[C@@H]([Si](C)(C)c3ccc(OC)cc3)[C@@H]2C)c2cc(N3CCC3=O)ccc21 | 0.942 | 0.487 (inactive) | 0.406 (inactive) | 2.47 (inactive) | 1.56 | 1.28 (inactive) | -0.0397 | 1.82 | 0.803 | -0.154
COc1ccc([C@H]2OC[C@@H]3C[C@@H](Cc4ccccc4)C(=O)N32)cc1 | 0.758 | -2.03 (inactive) | -3.18 (inactive) | 4.07 (inactive) | 0.0239 | -0.468 (inactive) | -0.103 | 0.892 | 0.75 | -0.0299
C=C[C@H](C)[C@@H](OC(=O)Nc1ccc(OC)cc1)c1ccc(O)c2ccccc12 | 0.0444 | -24.6 (active) | -20.8 (active) | -3.58 (inactive) | 1.63 | 0.431 (inactive) | -0.266 | 0.823 | 0.0291 | -0.275
CN(C)CCCCCCNC(=O)[C@H]1C[C@H]2C(=O)N3CCC[C@H]3C(=O)N2[C@H]1c1ccc(O)cc1 | 1.53 | -0.389 (inactive) | -1.4 (inactive) | 0.24 (inactive) | 2.9 | 1.95 (inactive) | 0.172 | 1.74 | 1.07 | 0.475
CCCc1cc2c(n1Cc1cc(F)cc(F)c1)C(C)C1CN(C(=O)c3ccccc3)C(C)(C(=O)OC)C21 (stereo not given) | 0.497 | 0.149 (inactive) | 0.744 (inactive) | 0.734 (inactive) | 3.11 | -0.738 (inactive) | 1.02 | -0.266 | 1.03 | 0.249
COC(=O)C[C@H]1O[C@]2(C(=O)N(C)c3ccccc32)[C@@H](C)[C@@H]1[Si](C)(C)F | 1.54 | -2.06 (inactive) | -1.29 (inactive) | -0.922 (inactive) | 2.24 | 1.64 (inactive) | -0.168 | 1.86 | 0.59 | -0.132
CC(C)NC(=O)[C@@H]1c2ccccc2C(=O)N(C2Cc3ccccc3C2)[C@H]1c1ccc(CO)cc1 | 1.03 | -0.14 (inactive) | -0.0232 (inactive) | -0.377 (inactive) | 2.33 | 1.28 (inactive) | -0.0491 | 0.0941 | 0.436 | -0.126
